Data published in PubChem BioAssay AID1159580 (chemical genetic matrix, 2015).
Hit rate of the full screen: of about 5,500 compounds, about 2,000 (36%) were called active. Another 18% or so got no clear call; they are omitted. Rule as the data show it: active = normalized growth mostly below about 0.91 (no sharp cut-off); inconclusive = no clear call, values can overlap the other calls; inactive = mostly above about 0.92. Some of the results follow.

Experiment: chemical genetic growth profiling, strain panel (AID 1159580);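 also: tested at 20 µM; growth read once vehicle control cultures reached saturation at 30 °C; 1 = growth at the plate median or of vehicle wells; lower values mean less growth of the strain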
Conditions: growth OD
[1] = S. cerevisiae deletion strains, locus YDL101C, strain DUN1, active compounds read low
[2] = S. cerevisiae deletion strains, locus YHR030C, strain SLT2, active compounds read low
[3] = S. cerevisiae deletion strains, locus YAL013W, strain DEP1, active compounds read low
[4] = S. cerevisiae deletion strains, locus YBR229C, strain ROT2, active compounds read low
[5] = S. cerevisiae deletion strains, locus YCL061C, strain MRC1, active compounds read low
[6] = S. cerevisiae deletion strains, locus YDL134C, strain PPH21, active compounds read low
[7] = S. cerevisiae deletion strains, locus YDR150W, strain NUM1, active compounds read low
[8] = S. cerevisiae deletion strains, locus YEL061C, strain CIN8, active compounds read low
[9] = S. cerevisiae deletion strains, locus YGR078C, strain PAC10, active compounds read low
[10] = S. cerevisiae deletion strains, locus YGR229C, strain SMI1, active compounds read low
[11] = S. cerevisiae deletion strains, locus YHR087W, strain rtc3, active compounds read low
[12] = S. cerevisiae deletion strains, locus YJR043C, strain POL32, active compounds read low
[13] = S. cerevisiae deletion strains, locus YJR075W, strain HOC1, active compounds read low
[14] = S. cerevisiae deletion strains, locus YLR039C, strain RIC1, active compounds read low
[15] = S. cerevisiae deletion strains, locus YLR058C, strain SHM2 (second series), active compounds read low
[16] = S. cerevisiae deletion strains, locus YLR085C, strain ARP6, active compounds read low
[17] = S. cerevisiae deletion strains, locus YLR262C, strain YPT6, active compounds read low
[18] = S. cerevisiae deletion strains, locus YML094W, strain GIM5, active compounds read low
[19] = S. cerevisiae deletion strains, locus YMR219W, strain ESC1, active compounds read low
[20] = S. cerevisiae deletion strains, locus YMR263W, strain SAP30, active compounds read low
[21] = S. cerevisiae deletion strains, locus YNL153C, strain GIM3, active compounds read low
[22] = S. cerevisiae deletion strains, locus YNL298W, strain CLA4 (second series), active compounds read low
[23] = S. cerevisiae deletion strains, locus YNL322C, strain KRE1, active compounds read low
[24] = S. cerevisiae deletion strains, locus YNR030W, strain Alg12, active compounds read low
[25] = S. cerevisiae deletion strains, locus YPL055C, strain LGE1, active compounds read low
[26] = S. cerevisiae deletion strains, locus YPL241C, strain CIN2, active compounds read low
[27] = S. cerevisiae deletion strains, locus YPR135W, strain CTF4, active compounds read low

Measured: normalized growth

CCOC(=O)c1ccc2nc(N=CNO)sc2c1
inactive: S. cerevisiae deletion strains, locus YAR019C, strain CDC15, active compounds read low 0.948 | S. cerevisiae deletion strains, locus YBL105C, strain PKC1, active compounds read low 0.94 | S. cerevisiae deletion strains, locus YBR135W, strain CKS1, active compounds read low 0.947 | S. cerevisiae deletion strains, locus YBR136W, strain MEC1, active compounds read low 0.951 | S. cerevisiae deletion strains, locus YBR160W, strain CDC28, active compounds read low 0.954 | S. cerevisiae deletion strains, locus YDL017W, strain CDC7, active compounds read low 0.953 | S. cerevisiae deletion strains, locus YDL028C, strain MPS1, active compounds read low 0.956 | [1] 0.973 | S. cerevisiae deletion strains, locus YDL108W, strain KIN28, active compounds read low 0.946 | S. cerevisiae deletion strains, locus YDL132W, strain cdc53, active compounds read low 0.946 | S. cerevisiae deletion strains, locus YDL214C, strain PRR2, active compounds read low 0.905 | S. cerevisiae deletion strains, locus YDR052C, strain DBF4, active compounds read low 0.961 | S. cerevisiae deletion strains, locus YDR054C, strain cdc34, active compounds read low 0.938 | S. cerevisiae deletion strains, locus YDR226W, strain ADK1, active compounds read low 0.958 | S. cerevisiae deletion strains, locus YDR477W, strain SNF1, active compounds read low 0.913 | S. cerevisiae deletion strains, locus YER123W, strain YCK3, active compounds read low 0.864 | S. cerevisiae deletion strains, locus YER133W, strain GLC7, active compounds read low 0.888 | S. cerevisiae deletion strains, locus YFL009W, strain cdc4, active compounds read low 0.938 | S. cerevisiae deletion strains, locus YFL029C, strain CAK1, active compounds read low 0.951 | S. cerevisiae deletion strains, locus YFR003C, strain YPI1, active compounds read low 0.951 | S. cerevisiae deletion strains, locus YFR019W, strain FAB1, active compounds read low 0.909 | S. cerevisiae deletion strains, locus YFR028C, strain CDC14, active compounds read low 0.967 | S. cerevisiae deletion strains, locus YGR040W, strain KSS1, active compounds read low 0.919 | S. cerevisiae deletion strains, locus YGR052W, strain FMP48, active compounds read low 0.983 | S. cerevisiae deletion strains, locus YGR092W, strain DBF2, active compounds read low 0.771 | [2] 0.961 | S. cerevisiae deletion strains, locus YHR079C, strain IRE1, active compounds read low 0.964 | S. cerevisiae deletion strains, locus YHR082C, strain KSP1, active compounds read low 0.986 | S. cerevisiae deletion strains, locus YHR205W, strain SCH9, active compounds read low 0.886 | S. cerevisiae deletion strains, locus YIL147C, strain SLN1, active compounds read low 0.945 | S. cerevisiae deletion strains, locus YJL095W, strain BCK1, active compounds read low 0.977 | S. cerevisiae deletion strains, locus YJL128C, strain PBS2, active compounds read low 0.94 | S. cerevisiae deletion strains, locus YJL157C, strain FAR1, active compounds read low 0.881 | S. cerevisiae deletion strains, locus YJR016C, strain ILV3, active compounds read low 0.948 | S. cerevisiae deletion strains, locus YJR066W, strain TOR1 (second series), active compounds read low 0.717 | S. cerevisiae deletion strains, locus YJR066W, strain TOR1, active compounds read low 0.995 | S. cerevisiae deletion strains, locus YKL048C, strain ELM1, active compounds read low 0.955 | S. cerevisiae deletion strains, locus YKL067W, strain YNK1, active compounds read low 0.915 | S. cerevisiae deletion strains, locus YKL101W, strain HSL1, active compounds read low 0.907 | S. cerevisiae deletion strains, locus YKL193C, strain SDS22, active compounds read low 0.955 | S. cerevisiae deletion strains, locus YKL203C, strain TOR2, active compounds read low 0.958 | S. cerevisiae deletion strains, locus YLR113W, strain HOG1, active compounds read low 0.988 | S. cerevisiae deletion strains, locus YLR133W, strain CKI1, active compounds read low 0.922 | S. cerevisiae deletion strains, locus YLR403W, strain SFP1, active compounds read low 0.879 | S. cerevisiae deletion strains, locus YML070W, strain DAK1, active compounds read low 0.892 | S. cerevisiae deletion strains, locus YMR001C, strain CDC5, active compounds read low 0.951 | S. cerevisiae deletion strains, locus YMR205C, strain PFK2 (second series), active compounds read low 0.931 | S. cerevisiae deletion strains, locus YMR277W, strain FCP1, active compounds read low 0.963 | S. cerevisiae deletion strains, locus YNL006W, strain LST8, active compounds read low 0.945 | S. cerevisiae deletion strains, locus YNL020C, strain ARK1, active compounds read low 0.911 | S. cerevisiae deletion strains, locus YNL161W, strain CBK1, active compounds read low 0.951 | S. cerevisiae deletion strains, locus YNL183C, strain NPR1, active compounds read low 1 | S. cerevisiae deletion strains, locus YNL207W, strain RIO2, active compounds read low 0.949 | S. cerevisiae deletion strains, locus YNL222W, strain SSU72, active compounds read low 0.952 | S. cerevisiae deletion strains, locus YNL307C, strain MCK1 (second series), active compounds read low 0.926 | S. cerevisiae deletion strains, locus YOL078W, strain AVO1, active compounds read low 0.958 | S. cerevisiae deletion strains, locus YOL136C, strain PFK27, active compounds read low 0.892 | S. cerevisiae deletion strains, locus YOR061W, strain CKA2, active compounds read low 0.894 | S. cerevisiae deletion strains, locus YOR119C, strain RIO1, active compounds read low 0.908 | S. cerevisiae deletion strains, locus YOR231W, strain MKK1, active compounds read low 0.938 | S. cerevisiae deletion strains, locus YOR329C, strain SCD5, active compounds read low 0.947 | S. cerevisiae deletion strains, locus YPL031C, strain PHO85, active compounds read low 0.867 | S. cerevisiae deletion strains, locus YPL153C, strain RAD53, active compounds read low 0.88 | S. cerevisiae deletion strains, locus YPL204W, strain HRR25, active compounds read low 0.889 | S. cerevisiae deletion strains, locus YPL209C, strain IPL1, active compounds read low 0.947 | S. cerevisiae deletion strains, locus YPL256C, strain CLN2, active compounds read low 1.02 | S. cerevisiae deletion strains, locus YPR025C, strain CCL1, active compounds read low 0.95 | S. cerevisiae deletion strains, locus YPR106W, strain ISR1, active compounds read low 0.968 | S. cerevisiae deletion strains, locus YPR111W, strain DBF20, active compounds read low 0.963 | S. cerevisiae deletion strains, strain NNK1, active compounds read low 0.96 | S. cerevisiae deletion strains, strain TSCII, active compounds read low 0.952

CCc1nnc(N=CNO)s1
active: [4] 0.846 | [8] 0.843 | [2] 0.573 | [11] 0.79 | S. cerevisiae deletion strains, locus YJL187C, strain SWE1, active compounds read low 0.817 | [13] 0.809 | [18] 0.855 | [19] 0.879 | [22] 0.823 | S. cerevisiae deletion strains, locus YOL006C, strain TOP1, active compounds read low 0.465
inactive: [3] 0.956 | [5] 0.913 | [1] 0.932 | [6] 0.989 | [7] 0.978 | [9] 0.973 | [10] 0.992 | [12] 0.97 | [14] 0.967 | [15] 1 | [16] 0.803 | [17] 0.947 | [20] 0.968 | [21] 0.965 | [23] 1.01 | [24] 0.944 | [25] 0.909 | [26] 0.99 | [27] 0.795

CCOC(=O)Cc1csc(N=CNO)n1
inactive: [3] 1.01 | [4] 1.02 | [5] 1.01 | [1] 1 | [6] 1.02 | [7] 0.892 | [8] 1.01 | [9] 1.02 | [10] 0.997 | [2] 0.999 | [11] 1.04 | [12] 0.989 | [13] 1.05 | [14] 0.992 | [15] 1.02 | [16] 1.03 | [17] 0.951 | [18] 1.02 | [19] 1.02 | [20] 0.999 | S. cerevisiae deletion strains, locus YMR307W, strain GAS1, active compounds read low 1.03 | S. cerevisiae deletion strains, locus YNL128W, strain TEP1, active compounds read low 0.999 | [21] 1.01 | [22] 1.05 | [23] 1.01 | [24] 1.03 | [25] 1.02 | [26] 1.02 | [27] 1.04 | S. cerevisiae strains, strain wild type, active compounds read low 1.03
